# The supplement of paper PMC13380429
# What was measured:
# [1] = system: Vero E6 infected with SARS-CoV-2; test: morphology score (similarity to uninfected cells); higher = more like uninfected cells; details: 24 h
# [2] = system: Vero E6 infected with SARS-CoV-2; test: SARS-CoV-2 infection rate relative to infected DMSO; higher = more infection, active = 60 or less; details: 24 h
SMILES,morphology score [1],SARS-CoV-2 infection rate [2]
CC[C@@H](Nc1c(Nc2cccc(C(=O)N(C)C)c2O)c(=O)c1=O)c1ccc(C)o1 [navarixin] (10 µM),-0.0629,110% (inactive)
CC(C)C[C@@H](NC(=O)[C@H](Cc1ccccc1)NC(=O)CNC(=O)[C@@H](C)NC(=O)[C@@H](N)Cc1ccc(O)cc1)C(=O)O (10 µM),0.159,97% (inactive)
CCCc1ccc(C(=O)O)cc1 [4-propylbenzoic-acid] (10 µM),0.187,95% (inactive)
C=CCc1ccc(O)c(-c2cc(CC=C)ccc2O)c1 [magnolol] (10 µM),0.249,108% (inactive)
N#C/C(=C\c1ccc(O)c(O)c1)C(=O)NCc1ccccc1 (10 µM),0.214,98% (inactive)
CCC(C)(C)C(=O)C(=O)N1CCC[C@H]1C(=O)OCCCc1cccnc1 (10 µM),-0.0394,116% (inactive)
CCn1cnc(C(=O)NC)c1C(=O)NC [ethimizol] (10 µM),0.114,96.5% (inactive)
COc1ccc2c(c1)c(CC(=O)N1CCOCC1)c(C)n2C(=O)c1ccc(Cl)cc1 (10 µM),0.131,112% (inactive)
CC(/C=C/C(=O)NO)=C\[C@@H](C)C(=O)c1ccc(N(C)C)cc1 [trichostatin-a] (0.833333 µM),-0.0945,108% (inactive)
NS(=O)(=O)OC[C@@H]1C[C@@H](n2ccc3c(N[C@H]4CCc5ccccc54)ncnc32)C[C@@H]1O [pevonedistat] (0.833333 µM),-0.404,110% (inactive)
NCCc1c[nH]cn1 [histamine] (10 µM),-0.112,114% (inactive)
CCC/N=C1\S/C(=C\c2ccc(OC[C@H](O)CO)c(Cl)c2)C(=O)N1c1ccccc1C [ponesimod] (10 µM),-0.2,108% (inactive)
N#CC1(c2ccc(NC(=O)c3cccnc3NCc3ccncc3)cc2)CCCC1 [apatinib] (10 µM),0.31,107% (inactive)
COc1ccnc(C[S+]([O-])c2nc3cc(OC(F)F)ccc3[nH]2)c1OC (configuration not stated) [pantoprazole] (10 µM),-0.142,104% (inactive)
CC(C)(C)OC(=O)c1ncn2c1[C@@H]1CCCN1C(=O)c1c(Br)cccc1-2 [bretazenil] (10 µM),0.108,101% (inactive)
C=CC1=C(C)c2cc3[nH]c(cc4nc(cc5[nH]c(cc1n2)c(C)c5CCC(=O)O)C(CCC(=O)O)=C4C)c(C)c3C=C [protoporphyrin-IX] (10 µM),-0.0298,115% (inactive)
Nc1ccccc1NC(=O)c1ccc(CNc2nccc(-c3cccnc3)n2)cc1 [mocetinostat] (0.833333 µM),-0.00842,104% (inactive)
NC(=O)N1C(=O)/C(=C(\O)c2cccs2)c2cc(Cl)ccc21 [tenidap] (10 µM),0.0356,91% (inactive)
CC(=O)c1ccc(S(=O)(=O)NC(=O)NC2CCCCC2)cc1 [acetohexamide] (10 µM),0.11,100% (inactive)
O=C(NOCC(O)CO)c1cc(Br)c(F)c(F)c1Nc1ccc(I)cc1F (configuration not stated) (0.833333 µM),-0.0489,112% (inactive)
O=C(Nc1ccccc1)OCC(CN1CCCCC1)OC(=O)Nc1ccccc1 (configuration not stated) [diperodon] (10 µM),-0.0894,108% (inactive)

SMILES,morphology score [1],SARS-CoV-2 infection rate [2]
O=S1(=O)N[C@H]2CCCN2c2ccccc21 (10 µM),0.0127,104% (inactive)
CC(C)(COP(=O)(O)OP(=O)(O)OC[C@H]1O[C@@H](n2cnc3c(N)ncnc32)[C@H](O)[C@@H]1OP(=O)(O)O)[C@@H](O)C(=O)NCCC(=O)NCCS [coenzyme-A] (10 µM),0.0234,102% (inactive)
O=C(/C=C/c1ccc2ccccc2n1)c1ccncc1 (0.833333 µM),0.0453,104% (inactive)
CC(C)(O)CC(=O)NCCn1ccc2ncnc(Nc3ccc(Oc4cccc(C(F)(F)F)c4)c(Cl)c3)c21 (10 µM),-0.138,114% (inactive)
Cn1cc(C(=O)c2cccc3ccccc23)cc1C(=O)O [napirimus] (10 µM),0.122,107% (inactive)
CCN1C[C@H](C)n2c(c(O)c3c(=O)n(Cc4ccc(F)c(Cl)c4)nc(C(=O)NC)c32)C1=O (10 µM),0.0188,97.5% (inactive)
O=C(c1cncc(Br)c1)N1CCC(N2CCCC2)CC1 (10 µM),0.146,108% (inactive)
CC(N)Cc1c[nH]c2ccc(OCc3cccs3)cc12 (configuration not stated) (10 µM),0.0586,90% (inactive)
CC[C@H]1[C@@H](O)[C@@H]2[C@H](CC[C@]3(C)[C@@H]([C@H](C)CCOS(=O)(=O)O)CC[C@@H]23)[C@@]2(C)CC[C@@H](O)C[C@@H]12 (10 µM),-0.0685,106% (inactive)
c1ccc(C(NCc2cccnc2)(c2ccccc2)c2ccccc2)cc1 (10 µM),-0.069,104% (inactive)
COc1ccc2[nH]cc(C3=CCNCC3)c2c1 (10 µM),0.191,104% (inactive)
CC[C@H]1OC(=O)C[C@@H](O)[C@H](C)[C@@H](O[C@@H]2O[C@H](C)[C@@H](O[C@H]3C[C@@](C)(O)[C@@H](O)[C@H](C)O3)[C@H](N(C)C)[C@H]2O)[C@@H](CC=O)C[C@@H](C)C(=O)/C=C/C(C)=C/[C@@H]1CO[C@@H]1O[C@H](C)[C@@H](O)[C@@H](OC)[C@H]1OC (0.833333 µM),-0.000376,81% (inactive)
CNC[C@H](O)c1cccc(O)c1 [phenylephrine] (10 µM),-0.0115,110% (inactive)
CC(C)c1cc(C(C)C)c(CC(=O)NS(=O)(=O)Oc2c(C(C)C)cccc2C(C)C)c(C(C)C)c1 [avasimibe] (10 µM),0.0222,110% (inactive)
CC1(C)S[C@@H]2[C@H](NC(=O)[C@H](NC(=O)N3CCNC3=O)c3ccccc3)C(=O)N2[C@H]1C(=O)O [azlocillin] (10 µM),-0.0252,104% (inactive)
C=CC(=O)Nc1ccc2ncnc(Nc3cccc(Br)c3)c2c1 (0.833333 µM),0.0618,90% (inactive)
COc1cc(OC)c(/C=C2/C(=O)Nc3ccccc32)c(OC)c1 (10 µM),-0.0269,96.5% (inactive)
C=CC(=O)c1ccc2ccccc2c1 [JAK3-inhibitor-V] (10 µM),0.0151,102% (inactive)
CN[C@@H](C)CCC=C(C)C [isometheptene-mucate] (10 µM),-0.0576,109% (inactive)
CCCn1c(=O)[nH]c2nc(-c3ccc(S(=O)(=O)O)cc3)[nH]c2c1=O (10 µM),0.179,105% (inactive)
COC(=O)C1=CO[C@@H](O[C@@H]2O[C@H](CO)[C@@H](O)[C@H](O)[C@H]2O)[C@@H]2C(CO)=CC[C@H]12 [geniposide] (10 µM),-0.322,116% (inactive)

SMILES,morphology score [1],SARS-CoV-2 infection rate [2]
CCCc1nc(C(C)(C)O)c(C(=O)OCc2oc(=O)oc2C)n1Cc1ccc(-c2ccccc2-c2nnn[nH]2)cc1 [olmesartan-medoxomil] (10 µM),-0.0296,116% (inactive)
NC(=O)Cc1cccc(C(=O)c2ccccc2)c1N [nepafenac] (10 µM),0.0605,120% (inactive)
Cc1nc2c(OCc3ccccc3)cccn2c1CC#N (10 µM),0.0125,110% (inactive)
Cc1cc(NC(=O)Nc2ccc(F)c(F)c2)n(-c2ccccc2)n1 (10 µM),0.105,102% (inactive)
CCC(CC)(CC(=O)Nc1cccc(/C=C/c2nc(C3CCC3)cs2)c1)C(=O)O [cinalukast] (10 µM),0.068,105% (inactive)
CC1CC(OC(=O)C(O)c2ccccc2)CC(C)(C)N1C (configuration not stated) [eucatropine] (10 µM),-0.104,115% (inactive)
CC(C)(C)NS(=O)(=O)c1cncc(-c2cc(F)c3nc(N)nn3c2)c1 (10 µM),0.0263,104% (inactive)
CC[C@@]1(O)C(=O)OCc2c1cc1n(c2=O)Cc2cc3cc(O)ccc3nc2-1 [10-hydroxycamptothecin] (10 µM),-0.13,103% (inactive)
COc1ccc(S(=O)(=O)Nc2nc(-c3cccc([N+](=O)[O-])c3)cs2)cc1OC (10 µM),-0.00369,107% (inactive)
N=C(NCCC[C@H](N)C(=O)O)N[N+](=O)[O-] [NG-nitro-arginine] (10 µM),-0.0213,108% (inactive)
CCCN(CCC)CCc1ccc(OC)c(OCCc2ccccc2)c1 (10 µM),0.353,86.5% (inactive)
CC(C)c1cc2c(cc1S(=O)(=O)O)[C@@]1(C)CCC[C@@](C)(C(=O)O)[C@@H]1CC2 [ecabet] (10 µM),0.0527,102% (inactive)
Cn1c(N2CCCCS2(=O)=O)nc(C(=O)NCc2ccc(F)cc2)c(O)c1=O (10 µM),0.046,104% (inactive)
N=C(N)Nc1ccc(Cl)cc1 [4-chlorophenylguanidine] (10 µM),-0.231,114% (inactive)
CCN1CCCC1CNC(=O)c1cc(S(N)(=O)=O)ccc1OC (configuration not stated) [sulpiride] (10 µM),-0.0261,105% (inactive)
CS(=O)(=O)Nc1ccc(Cc2noc(-c3ccc4[nH]cc(CCN)c4c3)n2)cc1 (10 µM),0.141,103% (inactive)
O=C1NC(=O)/C(=C/c2ccc3nccc(-c4ccncc4)c3c2)S1 (0.833333 µM),0.151,108% (inactive)
CCOc1cc([C@@H](CS(C)(=O)=O)N2C(=O)c3cccc(NC(C)=O)c3C2=O)ccc1OC [apremilast] (10 µM),0.345,89% (inactive)
Cc1[nH]c2ccccc2c1CCNC(=O)c1cccs1 (10 µM),0.142,103% (inactive)
